From PubChem BioAssay AID1159580 (chemical genetic matrix, 2015)
Values joined by “and” are separate entries in the source; they are usually repeats but may differ in a detail not shown here. Identical values can stand only once. Out of some 5,500 compounds screened, about 2,000 (36%) were called active. Roughly 18% stayed inconclusive and do not appear here. Cut-off read from the data, not from the text of the source: active = normalized growth mostly below about 0.91 (no sharp cut-off); inconclusive = no clear call, values can overlap the other calls; inactive = mostly above about 0.92. Some of the results follow.

Test: chemical genetic growth profiling, strain panel (AID 1159580);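 note: tested at 20 µM; growth read once vehicle control cultures reached saturation at 30 °C; 1 = growth at the plate median or of vehicle wells; lower values mean less growth of the strain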
Conditions: S. cerevisiae deletion strains, growth OD

Measured: normalized growth

C=C(C)[C@H]1COc2cc3oc(=O)ccc3cc2O1
inactive: locus YAL030W, strain snc1, stronger effect = lower value 0.933 | locus YBR171W, strain sec66, stronger effect = lower value 0.938 | locus YBR229C, strain ROT2, stronger effect = lower value 0.956 | locus YDL005C, strain med2, stronger effect = lower value 0.959 | locus YDL040C, strain nat1, stronger effect = lower value 0.957 | locus YDL185W, strain tfp1, stronger effect = lower value 0.924 | locus YDR001C, strain nth1, stronger effect = lower value 0.956 | locus YDR159W, strain sac3, stronger effect = lower value 0.905 | locus YDR195W, strain ref2 1.05 | locus YDR297W, strain sur2, stronger effect = lower value 0.956 | locus YDR334W, strain swr1, stronger effect = lower value 0.921 | locus YDR392W, strain spt3, stronger effect = lower value 0.775 | locus YEL037C, strain rad23, stronger effect = lower value 0.956 | locus YER111C, strain swi4, stronger effect = lower value 0.961 | locus YFR010W, strain ubp6, stronger effect = lower value 0.945 | locus YGL078C, strain dbp3, stronger effect = lower value 0.993 | locus YGL167C, strain pmr1, stronger effect = lower value 0.995 | locus YGL173C, strain kem1, stronger effect = lower value 0.906 | locus YGL227W, strain vid30, stronger effect = lower value 0.932 | locus YHR027C, strain rpn1, stronger effect = lower value 0.929 | locus YHR079C, strain IRE1 (second series), stronger effect = lower value 0.967 | locus YHR079C, strain IRE1, stronger effect = lower value 1.01 | locus YHR094C, strain hxt1, stronger effect = lower value 0.948 | locus YJL115W, strain asf1, stronger effect = lower value 0.977 | locus YJL134W, strain LCB3, stronger effect = lower value 0.934 | locus YJL154C, strain vps35, stronger effect = lower value 0.958 | locus YJR066W, strain TOR1, stronger effect = lower value 0.926 | locus YKL009W, strain mrt4, stronger effect = lower value 0.965 | locus YKL068W, stronger effect = lower value 0.985 | locus YKL085W, strain MDH1 (second series), stronger effect = lower value 0.972 | locus YKL085W, strain MDH1, stronger effect = lower value 0.972 | locus YKR026C, strain gcn3, stronger effect = lower value 0.979 | locus YKR091W, strain srl3, stronger effect = lower value 0.973 | locus YLL026W, stronger effect = lower value 0.966 | locus YLL041C, strain sdh2, stronger effect = lower value 0.989 | locus YLR027C, strain aat2, stronger effect = lower value 0.935 | locus YLR113W, strain HOG1, stronger effect = lower value 0.996 | locus YLR384C, strain iki3, stronger effect = lower value 0.993 | locus YML120C, strain ndi1, stronger effect = lower value 0.972 | locus YMR125W, strain sto1, stronger effect = lower value 0.982 | locus YMR129W, stronger effect = lower value 0.989 | locus YNL183C, strain NPR1, stronger effect = lower value 0.925 | locus YNL209W, strain ssb2, stronger effect = lower value 0.93 | locus YNL248C, strain rpa49, stronger effect = lower value 0.932 | locus YNL250W, strain rad50, stronger effect = lower value 0.995 | locus YNL322C, strain KRE1 (second series), stronger effect = lower value 0.918 | locus YNR049C, strain mso1, stronger effect = lower value 0.923 | locus YOL012C, strain htz1 0.694 | locus YOR001W, strain rrp6, stronger effect = lower value 0.956 | locus YOR080W, strain dia2, stronger effect = lower value 0.921 | locus YOR231W, strain MKK1, stronger effect = lower value 0.978 | locus YOR290C, strain snf2, stronger effect = lower value 0.888 | locus YOR316C, strain cot1, stronger effect = lower value 0.991 | locus YPL240C, strain hsp82, stronger effect = lower value 0.966 | locus YPL256C, strain CLN2, stronger effect = lower value 1.03 | locus YPR141C, strain kar3, stronger effect = lower value 0.988
active: locus YAL021C, strain ccr4, stronger effect = lower value 0.52 | locus YAL026C, strain drs2, stronger effect = lower value 0.51 | locus YBL061C, strain skt5, stronger effect = lower value 0.213 | locus YBR009C, strain hhf1, stronger effect = lower value 0.811 | locus YBR021W, strain FUR4, stronger effect = lower value 0.116 | locus YBR023C, strain chs3, stronger effect = lower value 0.339 | locus YBR231C, strain swc5, stronger effect = lower value 0.786 | locus YBR279W, strain paf1, stronger effect = lower value 0.931 | locus YCL011C, strain gbp2, stronger effect = lower value 0.852 | locus YCL016C, strain dcc1, stronger effect = lower value 0.736 | locus YCL029C, strain bik1, stronger effect = lower value 0.72 | locus YCL061C, strain MRC1, stronger effect = lower value 0.793 | locus YCL069W, strain vba3, stronger effect = lower value 0.783 | locus YCR088W, strain abp1, stronger effect = lower value 0.814 | locus YDL035C, strain GPR1, stronger effect = lower value 0.491 | locus YDL074C, strain BRE1, stronger effect = lower value 0.465 | locus YDL101C, strain DUN1, stronger effect = lower value 0.36 | locus YDL192W, strain arf1, stronger effect = lower value 0.111 | locus YDR069C, strain doa4, stronger effect = lower value 0.888 | locus YDR101C, strain arx1, stronger effect = lower value 0.724 | locus YDR137W, strain rgp1, stronger effect = lower value 0.279 | locus YDR150W, strain NUM1, stronger effect = lower value 0.53 | locus YDR162C, strain NBP2, stronger effect = lower value 0.0606 | locus YDR318W, strain mcm21, stronger effect = lower value 0.62 | locus YDR335W, strain msn5, stronger effect = lower value 0.857 | locus YDR388W, stronger effect = lower value 0.515 | locus YDR502C, strain sam2, stronger effect = lower value 0.387 | locus YEL003W, strain gim4, stronger effect = lower value 0.911 | locus YEL061C, strain CIN8 (second series), stronger effect = lower value 0.447 | locus YER015W, strain faa2, stronger effect = lower value 0.9 | locus YER016W, strain bim1, stronger effect = lower value 0.791 | locus YER110C, stronger effect = lower value 0.747 | locus YER155C, strain BEM2 (second series), stronger effect = lower value 0.444 | locus YER155C, strain BEM2, stronger effect = lower value 0.879 | locus YER167W, strain BCK2, stronger effect = lower value 0.671 | locus YGL086W, strain mad1, stronger effect = lower value 0.578 | locus YGL240W, strain doc1, stronger effect = lower value 0.756 | locus YGL248W, strain PDE1, stronger effect = lower value 0.385 | locus YGL253W, strain hxk2, stronger effect = lower value 0.466 | locus YGR135W, strain pre9, stronger effect = lower value 0.574 | locus YGR252W, strain gcn5, stronger effect = lower value 0.28 | locus YHR013C, strain ard1, stronger effect = lower value 0.692 | locus YHR030C, strain SLT2, stronger effect = lower value 0.272 | locus YHR129C, strain ARP1, stronger effect = lower value 0.554 | locus YHR142W, strain chs7, stronger effect = lower value 0.148 | locus YHR200W, strain rpn10, stronger effect = lower value 0.572 | locus YIL066C, strain RNR3, stronger effect = lower value 0.407 | locus YIL073C, strain SPO22, stronger effect = lower value 0.16 | locus YIL125W, strain kgd1, stronger effect = lower value 0.916 | locus YIR030C, strain dcg1, stronger effect = lower value 0.819 | locus YJL092W, strain hpr5, stronger effect = lower value 0.903 | locus YJL095W, strain BCK1 (second series), stronger effect = lower value 0.107 | locus YJL095W, strain BCK1, stronger effect = lower value 0.0661 and 0.314 | locus YJL129C, strain trk1, stronger effect = lower value 0.452 | locus YJL164C, strain tpk1, stronger effect = lower value 0.871 | locus YJL166W, strain qcr8, stronger effect = lower value 0.662 | locus YJL168C, strain set2, stronger effect = lower value 0.887 | locus YJL187C, strain SWE1 (second series), stronger effect = lower value 0.635 | locus YJL187C, strain SWE1, stronger effect = lower value 0.886 | locus YJR043C, strain POL32, stronger effect = lower value 0.249 | locus YKL160W, strain elf1, stronger effect = lower value 0.749 | locus YKR001C, strain vps1, stronger effect = lower value 0.0831 | locus YLL001W, strain dnm1, stronger effect = lower value 0.868 | locus YLR039C, strain RIC1, stronger effect = lower value 0.12 | locus YLR058C, strain SHM2, stronger effect = lower value 0.571 | locus YLR102C, strain apc9, stronger effect = lower value 0.863 | locus YLR221C, strain rsa3, stronger effect = lower value 0.898 | locus YLR258W, strain gsy2, stronger effect = lower value 0.902 | locus YLR262C, strain YPT6 (second series), stronger effect = lower value 0.23 | locus YLR262C, strain YPT6, stronger effect = lower value 0.166 | locus YLR268W, strain sec22, stronger effect = lower value 0.597 | locus YLR320W, strain mms22, stronger effect = lower value 0.75 | locus YLR330W, strain CHS5, stronger effect = lower value 0.0549 | locus YLR342W, strain FKS1 (second series), stronger effect = lower value 0.075 | locus YLR342W, strain FKS1, stronger effect = lower value 0.0723 | locus YLR357W, strain rsc2, stronger effect = lower value 0.538 | locus YLR370C, strain arc18, stronger effect = lower value 0.657 | locus YLR371W, strain rom2, stronger effect = lower value 0.123 | locus YLR418C, strain cdc73, stronger effect = lower value 0.18 | locus YML016C, strain PPZ1, stronger effect = lower value 0.548 | locus YML032C, strain rad52, stronger effect = lower value 0.555 | locus YML124C, strain tub3, stronger effect = lower value 0.805 | locus YMR058W, strain fet3, stronger effect = lower value 0.838 | locus YMR078C, strain ctf18, stronger effect = lower value 0.871 | locus YMR205C, strain PFK2, stronger effect = lower value 0.776 | locus YMR223W, strain ubp8, stronger effect = lower value 0.514 | locus YMR231W, strain pep5, stronger effect = lower value 0.114 | locus YMR307W, strain GAS1, stronger effect = lower value 0.192 | locus YNL067W, strain RPL9B, stronger effect = lower value 0.841 | locus YNL071W, strain lat1, stronger effect = lower value 0.827 | locus YNL153C, strain GIM3, stronger effect = lower value 0.223 | locus YNL233W, strain BNI4, stronger effect = lower value 0.408 | locus YNL271C, strain bni1, stronger effect = lower value 0.846 | locus YNL298W, strain CLA4, stronger effect = lower value 0.839 | locus YNL307C, strain MCK1, stronger effect = lower value 0.37 | locus YNR052C, strain pop2, stronger effect = lower value 0.273 | locus YOL147C, strain pex11, stronger effect = lower value 0.757 | locus YOR061W, strain CKA2, stronger effect = lower value 0.135 | locus YOR069W, strain VPS5, stronger effect = lower value 0.687 | locus YOR070C, strain gyp1, stronger effect = lower value 0.736 | locus YOR083W, strain WHI5, stronger effect = lower value 0.728 | locus YOR106W, strain vam3, stronger effect = lower value 0.387 | locus YOR136W, strain idh2, stronger effect = lower value 0.867 | locus YOR144C, strain elg1, stronger effect = lower value 0.833 | locus YOR184W, strain ser1, stronger effect = lower value 0.387 | locus YOR265W, strain rbl2, stronger effect = lower value 0.881 | locus YOR270C, strain vph1, stronger effect = lower value 0.374 | locus YPL051W, strain arl3, stronger effect = lower value 0.232 | locus YPL078C, strain atp4, stronger effect = lower value 0.755 | locus YPL106C, strain sse1, stronger effect = lower value 0.709 | locus YPL241C, strain CIN2, stronger effect = lower value 0.286 | locus YPR119W, strain clb2, stronger effect = lower value 0.354 | locus YPR163C, strain tif3, stronger effect = lower value 0.889 | locus YPR167C, strain met16, stronger effect = lower value 0.766 | strain wtn01, stronger effect = lower value 0.468
